Experiments:
Assay in all cases: PBM binding z-score (relative to random genomic background probes); higher = stronger binding; sequences stand for … in GC…GCGATTGACAGCGTAGAATGAAGG
[1] = test system: FXR:RXRa (NR concentration 270 nM, RXRa partner concentration 90 nM)
How it was run: (§1)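 Each nuclear receptor dimer, without ligand, was incubated for 1 h on custom Agilent 4×180K protein-binding microarrays. Binding was detected with antibodies against each partner (one per run), and scanned fluorescence was regression-normalized. The binding z-scores are referenced to random human genomic background probes.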

[2] = test system: LXRa:RXRa (NR concentration 270 nM, RXRa partner concentration 90 nM)
How it was run: as §1

[3] = test system: LXRa homodimer (NR concentration 270 nM)
How it was run: as §1

[4] = test system: LXRb:RXRa (NR concentration 270 nM, RXRa partner concentration 90 nM)
How it was run: as §1

[5] = test system: LXRb homodimer (NR concentration 270 nM)
How it was run: as §1

[6] = test system: PPARa:RXRa (NR concentration 270 nM, RXRa partner concentration 90 nM)
How it was run: as §1

[7] = test system: PPARg:RXRa (NR concentration 180 nM, RXRa partner concentration 90 nM)
How it was run: as §1

[8] = test system: PPARg:RXRa 270nM:90nM, anti-RXR (NR concentration 270 nM, RXRa partner concentration 90 nM)
How it was run: as §1

[9] = test system: PPARg:RXRa 30nM:10nM, anti-RXR (NR concentration 30 nM, RXRa partner concentration 10 nM)
How it was run: as §1

[10] = test system: PPARg:RXRa 90nM:30nM, anti-RXR (NR concentration 90 nM, RXRa partner concentration 30 nM)
How it was run: as §1

[11] = test system: PPARg:RXRa DBDmut IVT, anti-RXR (DBD mutation: RXRa K156A/R161A, NR concentration 270 nM, RXRa partner concentration 90 nM)
How it was run: as §1

[12] = test system: PPARg:RXRa IVT, anti-PPARg (NR concentration 270 nM, RXRa partner concentration 90 nM)
How it was run: as §1

[13] = test system: PPARg DBDmut:RXRa IVT, anti-PPARg (DBD mutation: PPARg1 K132A/R137A, NR concentration 270 nM, RXRa partner concentration 90 nM)
How it was run: as §1

[14] = test system: PPARg DBDmut IVT, anti-PPARg (DBD mutation: PPARg1 K132A/R137A, NR concentration 270 nM)
How it was run: as §1

[15] = test system: PPARg homodimer (NR concentration 180 nM)
How it was run: as §1

[16] = test system: PXR:RXRa (NR concentration 270 nM, RXRa partner concentration 90 nM)
How it was run: as §1

[17] = test system: PXR homodimer (NR concentration 270 nM)
How it was run: as §1

[18] = test system: RARa:RXR (NR concentration 270 nM, RXRa partner concentration 90 nM)
How it was run: as §1

[19] = test system: RARa homodimer (NR concentration 270 nM)
How it was run: as §1

[20] = test system: RARb:RXRa (NR concentration 270 nM, RXRa partner concentration 90 nM)
How it was run: as §1

Row | Sequence | PBM binding z-score [1] | PBM binding z-score [2] | PBM binding z-score [3] | PBM binding z-score [4] | PBM binding z-score [5] | PBM binding z-score [6] | PBM binding z-score [7] | PBM binding z-score [8] | PBM binding z-score [9] | PBM binding z-score [10] | PBM binding z-score [11] | PBM binding z-score [12] | PBM binding z-score [13] | PBM binding z-score [14] | PBM binding z-score [15] | PBM binding z-score [16] | PBM binding z-score [17] | PBM binding z-score [18] | PBM binding z-score [19] | PBM binding z-score [20]
1 | TCTAGCAGGCCAGTGGGTCACTCAAGAGGTACGG | 0.165 | 0.09 | -0.387 | 0.111 | -1.21 | 1.83 | 1.59 | 2.19 | 1.78 | 2.09 | 2.62 | 3.66 | -0.249 | -0.535 | -0.0883 | 0.324 | -0.497 | 1.16 | -0.945 | 1.48
2 | AGCATGAGGTTAAGATCAGGGAAACAGAATACAT | 1.97 | 2.02 | 0.07 | 1.75 | 0.151 | 3.06 | 1.14 | 1.04 | 0.357 | 0.819 | 0.0322 | 0.624 | 0.52 | -0.142 | 0.333 | 1.23 | 0.477 | 2.07 | 0.813 | 2.02
3 | CAAACTAGGTCAAGAGGTCATAGTCCGCTTCCCG | 6.79 | 6.06 | 5.4 | 4.74 | 1.48 | 6.55 | 9.82 | 8 | 6.96 | 8.16 | 8.3 | 8.47 | 3.3 | 2.09 | 5.93 | 5.98 | 2.28 | 7.42 | 2.36 | 5.19
4 | TCTTGTAGATCGAGCAGGTTAAGAAAGCCTGAGT | -0.145 | 0.0215 | -0.393 | 0.284 | -0.755 | 0.628 | -0.657 | 1.17 | 2.46 | 1.69 | 1.19 | -0.156 | 0.439 | 0.279 | 0.237 | 0.342 | -0.0974 | 0.496 | -0.293 | -0.102
5 | GCTTGTAGATCAAGGTTCAGAAAGACTAAGCTAA | -0.0392 | 0.122 | 0.0153 | 0.103 | -0.768 | 2.44 | 4.87 | 5.28 | 3.39 | 5.82 | 1.07 | 1.53 | 0.321 | -0.08 | -0.171 | 0.124 | -0.087 | 0.533 | -0.997 | 0.339
6 | GCTCGCAGGACAAGGTCAGAGCTTTGTCCGTAGA | 1.42 | 1.47 | -0.546 | 1.08 | -1.31 | 2.19 | -0.311 | 0.692 | -0.968 | -0.0202 | -0.189 | 0.355 | -1.69 | -1.23 | -0.0307 | 1.35 | -0.47 | 1.6 | -1.24 | 3.05
7 | ATATTTAGGTTACATCCGGGTCATTCAGGCTATG | 2.65 | 4.19 | 2.61 | 3.21 | 1.94 | 4.28 | 4.37 | 4.16 | 2.28 | 3.35 | 6.5 | 6.04 | 2.49 | 3.35 | 3.88 | 3.75 | 3.78 | 4.29 | 3.08 | 2.54
8 | CGTCCAAAGTCAAGGTCAGTGAAAGAGACTCGAA | 2.34 | 2.12 | 0.643 | 1.74 | 0.209 | 2.8 | 0.614 | 1.04 | 0.0766 | 0.615 | 0.62 | 0.874 | -0.185 | -0.414 | 2.49 | 2.05 | 1.01 | 2.47 | 0.742 | 3.62
9 | CGTCAAAGTTCAACTAAGGTAACCTAAAGCACGC | 7.07 | 6.1 | 4.45 | 4.4 | 2.21 | 5.35 | 5.27 | 5.95 | 2.33 | 4.85 | 0.618 | 2.35 | 0.979 | 1.12 | 5.46 | 6.07 | 4.78 | 5.01 | 2.75 | 5.31
10 | ACAGACAGGTGAGTGAAGGTAACTCAGCTGGACG | 0.377 | 0.0321 | -0.247 | -0.255 | -0.625 | 0.294 | 0.762 | 0.0476 | -0.138 | -0.304 | 0.432 | 0.804 | 0.0951 | 0.079 | -0.0829 | -0.379 | -0.472 | 0.0819 | -0.173 | 0.67
11 | ATCGAAAGGTCGTGGTGAGTATAGAGAAAGGGAA | 5.04 | 4.49 | 0.646 | 3.78 | 1.75 | 5.5 | 4.16 | 4.2 | 1.54 | 3.12 | 1.03 | 2.12 | 1.47 | 1.03 | 1.89 | 3.3 | 0.954 | 3.84 | 1.77 | 4.27
12 | TCTTGTAGATCAGCAGGTTAGGAAAGCTGGCCAA | -0.1 | 0.244 | -0.295 | -0.112 | -0.394 | 0.532 | -0.423 | 1.47 | 2.53 | 2.15 | 1.65 | 0.124 | -0.587 | -0.926 | 0.0866 | -0.035 | -0.454 | 0.152 | 0.51 | 0.179
13 | ATCTCTAGGTAAGACTCAGTTCAGTCAAGAACGC | 0.474 | 0.647 | 0.721 | 0.685 | 0.923 | 0.293 | 0.116 | 0.136 | 0.155 | 0.184 | 1.92 | 1.14 | 0.571 | 0.277 | 1.18 | 1.32 | 1.41 | 0.474 | 1.34 | 0.511
14 | ATCTCTAGGTAACCAAGTTCAGTGAGTGCCGAAC | 0.417 | 0.863 | 0.949 | 0.855 | 0.746 | 1.04 | 0.34 | 0.67 | -0.0594 | 0.338 | 3.88 | 2.77 | 0.349 | 0.828 | 0.761 | 2.12 | 3.09 | 0.548 | 0.845 | 1.21
15 | ATCGAAAGGTAGACGAGGTGAGTATACACCGTTT | 0.276 | -0.145 | -0.253 | -0.306 | -0.37 | 0.231 | 0.859 | 0.249 | 0.55 | 0.0652 | 0.012 | 0.628 | 0.703 | 0.518 | 0.162 | -0.0156 | -0.144 | 0.31 | 0.224 | 0.438
16 | GGAAGGAGGGCATTCGAGTTGATAGCATGGCGAT | 1.31 | 1.78 | 0.199 | 0.866 | 0.337 | 1.46 | 0.926 | 1.07 | -0.0182 | 0.639 | 3.26 | 2.42 | -0.146 | 0.314 | 0.39 | 3.38 | 1.3 | 0.52 | -0.113 | 1.56
17 | AGTCAAAGTTCAGGACGAGGTAACGTGAAGCACG | 4.49 | 3.69 | 1 | 1.68 | -0.0491 | 3.33 | 4.84 | 4.84 | 2.04 | 4.12 | -0.189 | 2.06 | 0.679 | 0.0315 | 1.48 | 2.72 | 0.947 | 2.65 | 1.04 | 4.51
18 | TAACCTAGGTCATTCAGGGGCCAGTATAGAAAGC | 5.52 | 5.3 | 3.1 | 3.98 | 2.09 | 4.46 | 3.45 | 4.12 | 1.61 | 3.03 | 3.77 | 4.77 | 0.824 | 0.744 | 2.96 | 3.09 | 0.651 | 4.06 | 0.531 | 4.33
